# Assay results as given in the supplement of paper PMC10338343.
# ± gives the standard deviation.
# System: MILI (PIWIL2) piRISC loaded with L1MC piRNA (26 nt)
# Test: pre-steady-state target cleavage rate (min^-1); guide: L1MC piRNA 5'p-UAACUAAAUACUAUGCAAGCUGUAGG; MIWI and MILI are mouse PIWI proteins and EfPiwi is from a freshwater sponge; tags in brackets are library labels; higher = faster piRNA-guided slicing of the target
# Details: auxiliary factor: 500 nM mouse GTSF1
# In short: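 Sequencing of uncleaved targets, normalised to depth and to weakly complementary targets, was the readout of this Cleave-'n-Seq assay. A transcribed, DNA-blocked target RNA library (0.1 nM) was mixed with 1 nM active affinity-purified piRISC carrying one synthetic guide, with or without 500 nM GTSF1 partner protein, in HEPES–potassium acetate buffer at 33 °C for 0–8 or 0–960 min. Three trials were pooled, k3 was capped at 0.0001 min^-1, and a burst-and-steady-state fit gave the pre-steady-state cleavage rate.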
row,Sequence,pre-steady-state target cleavage rate
1,UCCUGGAUCAGCUUGCAUAGUAUUUAGUUU [g2:g22:cont:t1U],0.357 ± 0.019
2,UCCUGGAUCUGCUUGCAUAGUUUUUAGUUA,0.0213 ± 0.0057
3,UCCUCUUACAGCUUGCAUAGUAUUUAGUUA,0.35 ± 0.015
4,UCCUCCUACAGAUUGCAUAGUAUUUAGUUA,0.236 ± 0.014
5,UCCUCUCUACAGCUUGCAUAGUAUUUAGUUA,0.28 ± 0.022
6,UCCUGCUACACGUUGCAUAGUAUUUAGUAA,0.215 ± 0.028
7,UCCUGCUUCAGCUUGCAUAGUAUUUAGAUA,0.165 ± 0.025
8,UCCUGCUACACUUGCAUAGUAUUUAGUUA,0.268 ± 0.021
9,UCCUGGUACAGCAUGCAUAGUAUUUAGUAA,0.163 ± 0.02
10,UCCUCCAUGAGCUUGCAUAGUAUUUAGUUA,0.279 ± 0.016
11,UCCUGGUACAGCUGUGCAUAGUAUUUAGUUA,0.238 ± 0.019
12,UCCUGGUACAGCUUGGUUAGUAUUUAGUUA,0.192 ± 0.023
13,UCCUGCUACAGCUUGCUUAGUUUUUAGUUA,0.0712 ± 0.011
14,UCCUGGUACAGCUUGCAUAGUAUUUAGUCUA,0.0602 ± 0.024
15,UCCUGGAUGAGCUAGCAUUGUAUUUAGUUA,0.0518 ± 0.0092
16,UCCUGGAUGAGCUAUGCAUAGUAUUUAGUUA,0.202 ± 0.013
17,UCCUGCUACAGCUUGCAUAGUAUUUAGUUU [g2:g25:cont:t1U],0.315 ± 0.022
18,UCCUGGAUGAGCUUGCUUAGUAUUUAGUUA,0.17 ± 0.01
19,UCCUGGAUCAGCUUGCAAAGUAUUUAGUUA,0.151 ± 0.015
20,UCCUGGUACAGCUUGCAUUGUAUUUAGUUA,0.171 ± 0.017

row,Sequence,pre-steady-state target cleavage rate
1,UCCUGGAACAGCUUGAAUAGUAUUUAGUUA,0.243 ± 0.023
2,UCCUGGUACAGGAAGCAUAGUAUUUAGUUA,0.223 ± 0.025
3,UCCUGGAUGAGCUUGCAUCGUAUUUAGUUA,0.0594 ± 0.0092
4,UCCUGCUACAGCAUGCAUAGUAUAUAGUUA,0.284 ± 0.03
5,UCCUCCUACAGCUAGCAUAGUAUAUAGUUA,0.192 ± 0.03
6,UCCUGGUACAGCUUUCAUAGUAUUUAGUUA,0.22 ± 0.042
7,UCCUCCUACAGGAAGCAUAGUAUUUAGUUA,0.292 ± 0.011
8,UCCUCCUACAGCUUGCAAAGUUUUUAGUUA,0.0169 ± 0.0064
9,UCCUCCUACAGCAUGCAUAGUUUUUAGUUA,0.0554 ± 0.01
10,UCCUCCUACUGCUUGCAUACUAUUUAGUUA,0.0694 ± 0.011
11,UCCUGCUACAGUUGCAUAGUAUUUAGUUA,0.256 ± 0.019
12,UCCUCCAACAGCUUGCAUAGUAAUUAGUUA,0.228 ± 0.018
13,UCCUGCUACAGCUUGCAUAGUAUUUAUUUA,0.148 ± 0.03
14,UCCUGGAUCAGCUUGCAAAGUAUUAAGUUA,0.119 ± 0.011
15,UCCUGGAACAGCUUGCGUAGUAUUUAGUUA,0.277 ± 0.016
16,UCCUGCAACAGCUUGCAUAGUAAUUAGUUA,0.34 ± 0.025
17,UCCUGGAACUGCUAGCAUAGUAUUUAGUUA,0.215 ± 0.015
18,UCCUGGAUCAGCUUGCAUAGUUUUUAGUUA,0.0479 ± 0.0086
19,UCCUGGAACAGGUUGCAUAGUAAUUAGUUA,0.206 ± 0.017
20,UCCUGGAUGAUGCUUGCAUAGUAUUUAGUUA,0.228 ± 0.023
